# NOMO-1 viab: STK33 inhibitor candidate reducing NOMO-1 cell viability. AID 2330. 7.5% of 37,000 active. inhibition, % (concentration not given with the values). NOMO-1 AML viability, CellTiter-Glo luminescence, 72 h; in the data active = inhibition above about 80%
# PD-1 reversal: reversal of PD-1 mediated T-cell inhibition; primary human CD4 T cells, PD-L1 beads, CellTiter-Glo 96 h; activation, % (test concentration not listed); 29,000 tested, under 10 active; AID 2316; call rule not given here;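 also: 0% = median vehicle wells and 100% = positive control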
# STK33 kin inh: human STK33 kinase inhibition | Q9BYT3 | ADP-Glo luminescence, MBP substrate | inhibition, % at 12.5 µM | 0.44% of 27,000 active | AID 2322; in the data active = inhibition above about 20%
# Target sequence (Q9BYT3 whole entry, looked up): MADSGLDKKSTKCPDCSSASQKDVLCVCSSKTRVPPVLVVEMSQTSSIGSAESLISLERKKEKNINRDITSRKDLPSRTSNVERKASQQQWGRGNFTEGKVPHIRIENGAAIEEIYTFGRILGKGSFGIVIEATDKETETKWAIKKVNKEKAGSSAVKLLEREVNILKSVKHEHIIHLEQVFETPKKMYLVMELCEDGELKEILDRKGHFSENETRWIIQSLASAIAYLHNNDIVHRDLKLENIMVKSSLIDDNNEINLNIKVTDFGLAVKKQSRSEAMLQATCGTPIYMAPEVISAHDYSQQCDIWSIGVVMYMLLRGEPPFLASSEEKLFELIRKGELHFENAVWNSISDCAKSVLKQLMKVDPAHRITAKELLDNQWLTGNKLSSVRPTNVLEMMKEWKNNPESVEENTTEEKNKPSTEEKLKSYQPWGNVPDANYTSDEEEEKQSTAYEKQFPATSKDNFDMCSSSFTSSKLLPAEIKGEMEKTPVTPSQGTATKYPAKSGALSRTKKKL
# An asterisk follows results filed as active; x = not tested or not shown. This is one part of a sample in which hits are shown more often than they occur.
SMILES,NOMO-1 viab,PD-1 reversal,STK33 kin inh
CCc1cccc(C)c1N(C(=O)CCl)C(C)COC (centres undefined),14,x,0
CC1OC(n2cnc3c(N)ncnc32)C[C@H]1O (some centres undefined),7,4,4
Cc1cc(C(F)F)n2nc(C(=O)Nc3ccc4c(C(F)(F)F)cc(=O)oc4c3)nc2n1,13,-1,2
C[C@]12CC[C@H](O)C[C@H]1CC[C@@H]1[C@@H]2CC[C@]2(C)[C@@H](C3=CC(=O)OC3)CC[C@]12O,120*,x,1
Cc1ccnc(NC(c2ccccc2[N+](=O)[O-])c2ccc3ccc(C)nc3c2O)c1 (centres undefined),124*,-15,-1
CC1OC(O[C@H]2C[C@@H](O)[C@]3(CO)[C@H]4[C@H](O)C[C@]5(C)[C@@H](C6=CC(=O)OC6)CC[C@]5(O)[C@@H]4CC[C@]3(O)C2)C(O)C(O)C1O (some centres undefined),98*,-52,-1
COC(=O)CC1(CC(=O)OC)C(=O)N(C)C(=O)N(C)C1=O,-9,1,-2
C=C1[C@]23C(=O)O[C@@H](C)[C@]2(O)C(=O)O[C@@]1(C)[C@H](OC(C)=O)C1=C(C)[C@@]2(C=CC(=O)OC2(C)C)CCC13C (some centres undefined),13,1,-5
C[C@]12C=CC(=O)C=C1CC[C@@H]1C2CC[C@]2(C)C(=O)CCC12 (some centres undefined),12,-1,-2
CCOC(=O)c1cc(C(C)(C)C)nc(OC(=O)N(C)C)c1C#N,101*,-1,-2
Cc1c(O)c(C(=O)O)c(O)c2c1[C@H](C)[C@@H](C)OC2=O,-9,1,2
CCN1C[C@]2(C)CC[C@H](OC)[C@@]34C1[C@@]1(OCO[C@@]15C[C@H](OC)[C@H]1C[C@]3(O)[C@@H]5[C@H]1OC)[C@@H](OC(C)=O)[C@H]24,11,x,-6
COC1CC(O[C@H]2CC[C@@]3(C)C(CCC4C3CC[C@]3(C)C(C5=CC(=O)OC5)CCC43O)C2)OC(C)C1OC1OC(COC2OC(CO)C(O)C(O)C2O)C(O)C(O)C1O (some centres undefined),119*,-6,-1
COC(=O)[C@@]12C(=O)C(C)C(=O)[C@]1(C)C(C)=C[C@H]1[C@]3(C=O)CC[C@H](OC(C)=O)C(C)(C)[C@H]3CC[C@@]12C (some centres undefined),x,x,-7
CCOc1cc(CN2CCN(C(=O)COc3ccc(C)cc3)CC2)ccc1OC,27,1,x
O=C1CSC(c2ccccc2Cl)c2cc(Cl)ccc2N1 (centres undefined),50,-1,2
N#Cc1c(Cl)cccc1Cl,-22,x,2
C[C@H]1O[C@@H](O[C@H]2C[C@@H](O)[C@]3(CO)C4C(CC[C@]3(O)C2)[C@@]2(O)CC[C@H](C3=CC(=O)OC3)[C@@]2(C)C[C@H]4O)[C@@H](O)[C@@H](O)[C@H]1O (some centres undefined),121*,-29,0
O=C(CCCN1CCC2(CC1)C(=O)N(Cc1cccc(F)c1)CN2c1ccccc1)c1ccc(F)cc1,91*,x,-6
O=c1c2ccccc2nc(C(F)(F)F)n1-c1ccccc1,4,4,1
CO[C@H]1[C@@H](O)[C@@H](C)O[C@@H](O[C@@H]2C=C3C(OC(C)=O)CC4(O)C(CC[C@]5(C)[C@@H](C6=CC(=O)OC6)CC[C@]45O)[C@@]3(C)CC2)[C@@H]1O (some centres undefined),122*,-30,-4
CC(C)[C@]12O[C@H]1[C@@H]1O[C@]13[C@]1(O[C@H]1C[C@H]1C4=C(CC[C@@]13C)C(=O)OC4)[C@@H]2O,114*,x,-1
O=C(Cn1cc(C(=O)c2ccccc2)c2ccccc21)NCC1CCCO1 (centres undefined),23,0,2
C[C@H]1CN([C@@H](C)CO)C(=O)CCCn2cc(nn2)CO[C@@H]1CN(C)C(=O)Oc1ccc2ccccc2c1,x,x,-5
c1cncc(C2Nc3ccccc3-n3cccc32)c1 (centres undefined),72,-6,x
CCOC(=O)CN1C(=O)C2(C(C(=O)OCC)=C(N)OC3=C2C(=O)CC(C)(C)C3)c2ccccc21 (centres undefined),2,4,-1
CCC(C)[C@H]1C(=O)O[C@H](C(C)C)C(=O)N(C)[C@@H](C(C)C)C(=O)O[C@H](C(C)C)C(=O)N(C)[C@@H](C(C)C)C(=O)O[C@H](C(C)C)C(=O)N1C (some centres undefined),x,x,-1
